# Hit rate of the full screen: of about 2,200 compounds, about 480 (22%) were called active. The rule behind the calls is not given here. Not all results are given here. Results with a measured potency or affinity are listed apart.
# Assay: S. Typhimurium GFP fluorescence modified counterscreen for PhoP regulon inhibitor project dose response (AID 1981);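 note: 0% = induced DMSO wells and 100% = uninduced wells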
# Settings: 4 h; series mostly up to 150 µM; inhibition: at the top concentration
row,Compound,inhibition
1,NC[C@@]12CCCC1C1CCC2C1 (some centres undefined),-33.1% (inactive)
2,CN(C)S(=O)(=O)Oc1ccsc1C(=O)Nc1ccccc1Cl,-4.31% (inactive)
3,COC(=O)c1cccc(NC(=O)CCCOc2ccccc2)c1,-9.35% (inactive)
4,O=C(CSC1CC(=O)N(CCc2ccccc2)C1=O)Nc1cccc(Cl)c1 (centres undefined),18.6% (inactive)
5,Nc1ccc2nc(SCC(=O)Nc3ccc(N4CCOCC4)c(Cl)c3)sc2c1,4.06% (inactive)
6,Cc1cccc(NC(=O)CCC(=O)OCc2ccc(Br)cc2)c1,-11.4% (inactive)
7,Cc1nc2ccccc2n1CC(=O)N/N=C\C=C\c1ccccc1,3.06% (inactive)
8,O=C(CCN1C(=O)c2ccccc2C1=O)Nc1ccc(-c2cn3ccsc3n2)cc1,-5.3% (inactive)
9,CC(C)(C)n1ncc2c(=O)n(CC(=O)Nc3ccc4c(c3)OCO4)cnc21,4.98% (inactive)
10,O=C1NC(=Nc2ccccc2)/C(=C/c2ccco2)S1,14.3% (inactive)
11,COC(=O)c1ccc(CSc2nnnn2-c2ccccc2)o1,-0.29% (inactive)
12,O=C1c2ccccc2C(=O)N1CCCc1nc(-c2ccccn2)no1,1.57% (inactive)
13,O=C(/C=C/c1ccccc1)N/C(=C/c1ccccc1)C(=O)N1CCOCC1,-23% (inactive)
14,C=CCOc1ccc(Br)cc1/C=N/O,-2.94% (inactive)
15,CCCOc1ccc(Br)cc1CSC(=N)N,39.9% (inactive)
16,COC(=O)c1ccc(NC(=O)c2ccc(N(C)S(C)(=O)=O)cc2)cc1,1.77% (inactive)
17,CC1CCCCN1CCNS(=O)(=O)c1ccc2c(c1)oc(=O)n2C (centres undefined),-2.5% (inactive)

row,Compound,inhibition
1,O=C1NC2=C(CCc3ccccc32)C(c2ccc(Br)cc2)N1 (centres undefined),-14.1% (inactive)
2,Cc1ccccc1NC(=O)c1ccc(-n2cncn2)nc1,2.26% (inactive)
3,CCc1nc2ccccc2c2nc3ccccc3n12,-2.87% (inactive)
4,CCOC(=O)CC(=O)CSc1nc2c(c(C)c1C#N)CCC2,-1.08% (inactive)
5,N/C(=N\c1nc2ccccc2o1)NC(=O)c1ccccc1F,-12.1% (inactive)
6,Oc1ccc(/C=N/NC2=NCCCCC2)c(O)c1,5.44% (inactive)
7,Oc1ccc(/C=N/n2cnn(Cc3ccccc3Cl)c2=S)c(O)c1,3.42% (inactive)
8,O=C(N/N=C/c1ccc(O)cc1O)/C(=C/c1ccccc1)CCO,7.5% (inactive)
9,CC(=O)Nc1cc(N=Cc2ccc(O)cc2O)c(Cl)cc1Cl,33.6% (inactive)
10,CC1C(=O)NN=C1C(=O)N/N=C\c1ccc(O)cc1O (centres undefined),-28.1% (inactive)
11,Cc1ccc2nc(SCCCCOc3ccccc3)[nH]c2c1,-12.1% (inactive)
12,CCOC(=O)CN1C(=O)C(C)(C)Oc2ccc(C(=O)Nc3ccccc3OC)cc21,-3.35% (inactive)
13,O=C(Nc1cc(C(F)(F)F)ccc1N1CCOCC1)c1ccc(Br)o1,-20.1% (inactive)
14,COc1ccc(C)cc1NC(=O)C(Sc1nnc(-c2ccncc2)n1-c1ccc(Cl)cc1)c1ccccc1 (centres undefined),-3.05% (inactive)
15,Cc1ccc(N=Cc2sc(O)c3ccccc23)cc1,-19.9% (inactive)
16,O=C1CSC(=S)N1c1ccc(F)cc1,18.8% (inactive)
17,CC(=O)Nc1nc(-c2ccc(Cl)cc2)nc(C)c1C(C)=O,-11.7% (inactive)

# Source: PubChem BioAssay AID1981 (Southern Research Specialized Biocontainment Screening …, 2009)
